Data: PubChem BioAssay AID2732 (Emory University Molecular Libraries Screening Center, 2010)
Hit rate of the full screen: of about 220,000 compounds, about 8,200 (3.7%) were called active. For the sample, actives were picked, then their nearest neighbours and some compounds at random. A number with no mark means an inactive call.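 Rule for the calls: active = compounds that reduced the stress-induced luciferase reporter signal by more than about 70% of percent inhibition (limit read from the data); inactive = the rest.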

Experiment: inhibitors of CHOP promoter induction, primary screen, cell-based, unfolded protein response, luciferase reporter (AID 2732);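 note: 0% = tunicamycin plus vehicle and 100% = wells without tunicamycin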
Details: CHO-K1 CHOP-promoter luciferase, tunicamycin-induced, 15-18 h; at 10 µM; hits give high values
With `O=C(O)CCn1c(O)c(C=C2N=c3ccccc3=N2)sc1=S` the inhibition was 80.2% (active).
In the case of `COc1ccc(S(=O)(=O)Nc2c(C)n(C)n(-c3ccccc3)c2=O)cc1`, the inhibition is reported as -21.7%.
In the case of `CC(C)(C)c1ccc(C(=O)NCCn2c(N)c(C#N)c3nc4ccccc4nc32)cc1`, the inhibition is reported as 86.5% (active).
`Cc1cccc(-n2c(C)cc(/C=N\NC(=O)c3cccs3)c2C)c1` gave an inhibition of 13.8%.
For `CCS(=O)(=O)c1cc([N+](=O)[O-])c(Sc2ccccc2N)s1`, the inhibition was -0.04%.
With `O=[N+]([O-])c1cccc2ncccc12` the inhibition was 15.2%.
With `COc1ccc(CCNC(=O)C(=O)NCC2CCNCC2)cc1OC` the inhibition was -6.48%.
Compound `O=C(COC(=O)c1n[nH]c2ccccc12)NCc1ccccc1` has an inhibition of 38.6%.
`Cc1ccccc1OCC(O)CN1CCN(c2ccccn2)CC1` (configuration not stated) gave an inhibition of 15.9%.
Work on `c1ccc(-c2oc3ncnc(N4CCOCC4)c3c2-c2ccccc2)cc1` yielded an inhibition of 57.6%.
Compound `COc1cccc(CNC(=O)c2n[nH]c3ccccc23)c1` has an inhibition of 15.2%.
`C#CCO[C@@H]1C[C@H](n2cnc3c(=O)[nH]c(NC(=O)C(C)C)nc32)O[C@@H]1CO` gave an inhibition of -12.9%.
In the case of `CCNCc1cc2cc(C)ccc2[nH]c1=O`, the inhibition is reported as -7.23%.
For `O=S(=O)(NCc1ccco1)c1cnc(Cl)c(Cl)c1`, the inhibition was -45.5%.
In the case of `CC(=O)c1cc(NC(=O)c2ccccc2)c(=O)oc1/C=C/N(C)C`, the inhibition is reported as 11.8%.
With `COc1ccc2c(c1)C(C)=CC(C)(C)N2C(=O)CNCc1ccc2c(c1)OCO2` the inhibition was 73.7% (active).
`Cc1ccc(S(=O)(=O)N(C)CC(=O)NC2CCCC2)cc1` gave an inhibition of 36.5%.
`COc1ccccc1OCC(=O)O/N=C(\N)c1ccccn1` gave an inhibition of -9.1%.
With `CC(=O)Nc1ccc(S(=O)(=O)N2CCSCC2)cc1` the inhibition was -25.3%.
With `CC(C)Cn1c(N)c(C(=O)NCc2cccs2)c2nc3ccccc3nc21` the inhibition was 89% (active).
For `COc1ccc(SC[C@H](Cc2ccccc2)N2CCN(CCc3ccccc3)CCC2=O)cc1`, the inhibition was 26.9%.
With `O=C(COC(=O)c1ccc(S(=O)(=O)Nc2ccccc2)cc1)NCC1CCCO1` (configuration not stated) the inhibition was 0.29%.
With `O=C1NNC(c2ccccc2)=N/C1=C\c1ccc(Cl)cc1` the inhibition was 24.3%.
For `CCN1CCC2(CC1)N=C(c1ccc(F)cc1)C(=S)N2C(=O)c1ccc(C)cc1`, the inhibition was 95.4% (active).
Compound `Cn1c(=O)c2c(nc(NCCc3ccccc3)n2Cc2ccccc2)n(C)c1=O` has an inhibition of 61.2%.
In the case of `CCOC(=O)N1CCN(C(=O)C2CCN(Cc3ccc(OC)cc3OC)CC2)CC1`, the inhibition is reported as 18.3%.
`CC(C)Oc1ccc(CCC(=O)NNC(=S)NCc2ccccc2)cc1` gave an inhibition of 6.72%.
With `COc1ccc(C(=O)Nc2ncc3c(n2)-c2ccccc2CC3)cc1` the inhibition was -1.8%.
For `COCCOC(=O)C1=C(C)N=c2s/c(=C\c3cccs3)c(=O)n2C1c1cccs1` (configuration not stated), the inhibition was 4.98%.
In the case of `Cc1cc(NC(=O)/C=C/C(=O)N(c2ccccc2C)C(C(=O)NC2CCCC2)c2ccc(F)cc2)no1` (configuration not stated), the inhibition is reported as 87.6% (active).
For `CSC1=N/C(=C\c2ccc3c(c2)OCO3)C(=O)S1`, the inhibition was 79.4% (active).
In the case of `CSc1ccc(S(=O)(=O)Nc2cccc(F)c2)cc1`, the inhibition is reported as 74.6% (active).
For `CCOC(=O)C(=CNNc1ccsc1C(=O)OC)C(=O)OCC`, the inhibition was 8.45%.
`Cc1[nH]n(-c2ccccc2)c(=O)c1/C=N/NC(=O)c1ccoc1C` gave an inhibition of 51.5%.
`CC1Cc2ccccc2N1CC(=O)Nc1ccc(S(N)(=O)=O)cc1` (configuration not stated) gave an inhibition of -11.8%.
Compound `CNc1nnc(-c2ccco2)s1` has an inhibition of 7.19%.
Compound `CN(C)c1cc(-c2ccc(F)cc2)oc(=O)c1Cl` has an inhibition of 12.7%.
Work on `COCc1cc(=O)oc2cc(NS(=O)(=O)c3ccc(C)cc3)ccc12` yielded an inhibition of 9.01%.
In the case of `CN(CC(=O)Nc1ccccc1[N+](=O)[O-])Cc1ccc(Br)cc1`, the inhibition is reported as 5.7%.
In the case of `CC1(C)C=C2[C@H]3CC[C@@H]4[C@@]5(C)CCC(=O)C(C)(C)[C@@H]5CC[C@@]4(C)[C@]3(C)CC[C@@]2(C(=O)O)CC1`, the inhibition is reported as 95% (active).
Work on `O=C(CNC(=O)c1cc(=O)[nH]c2ccccc12)Nc1ccc(F)c(F)c1` yielded an inhibition of -18.5%.
Compound `O=C1CCCCC1C(=O)c1ccccc1` (configuration not stated) has an inhibition of 8.57%.
Work on `Clc1cccc(N=C2NN=C(c3ccc4c(c3)OCCO4)CS2)c1` yielded an inhibition of 10.5%.
In the case of `CCOC(=O)C1=C(C)N=C2c3ccccc3C(=O)C2C1c1ccc(Br)cc1` (configuration not stated), the inhibition is reported as 93.1% (active).
With `O=C(N/N=C/c1cccc([N+](=O)[O-])c1)c1ccncc1` the inhibition was 5.76%.
For `O=C(COC(=O)c1ccccn1)Nc1cccc2ccccc12`, the inhibition was -19.7%.
`O=C(CSc1nc2ccccc2o1)N/N=C/c1ccccc1C(=O)O` showed an inhibition of -2.6%.
In the case of `Cc1ccc(-c2nc(CS(=O)CC(=O)N3CCN(c4ncccn4)CC3)c(C)o2)cc1` (configuration not stated), the inhibition is reported as 44.5%.
With `COc1ccc(NC(=O)/C(C#N)=C\c2cc(OC)c(OCc3ccc(C(=O)O)cc3)cc2Br)cc1` the inhibition was 103% (active).
With `C=CCN(CC=C)S(=O)(=O)c1ccc(C(=O)Nc2nc3c(s2)CCc2ccccc2-3)cc1` the inhibition was 71% (active).
For `COc1ccc(CCNC(=O)C2CC3Cn4c(nc5cc(C)c(C)cc54)C3N2C)cc1` (configuration not stated), the inhibition was -11.2%.
`Cc1ccc(/C=N/NC(=S)NC2CCCCC2)o1` showed an inhibition of 2.92%.
For `Cc1ccc(N/C(N)=N/c2nc(C(F)(F)F)cc(C(F)(F)F)n2)cc1`, the inhibition was 92.5% (active).
Compound `COc1ccc(COCC(O)CN2CCC(C(N)=O)CC2)cc1` (configuration not stated) has an inhibition of -5.79%.
Work on `CC(=O)NC(=S)Nc1ccc(NC(=S)NC(=O)c2ccc([N+](=O)[O-])cc2)cc1` yielded an inhibition of -4.53%.
For `Cc1ccc(O)c(NC(=S)NC(=O)COc2ccc(Br)cc2)c1`, the inhibition was 74.2% (active).
`O=C(/C=C/c1ccc(Cl)cc1)N1CCN(c2ccccc2[N+](=O)[O-])CC1` gave an inhibition of 32.3%.
For `COc1cc(/C=C(\C#N)c2nc3c(s2)CC(C)CC3)ccc1O` (configuration not stated), the inhibition was 93.6% (active).
In the case of `CN(C(=O)CSc1nncc2ccccc12)C1CCCCC1`, the inhibition is reported as 4.17%.
With `NS(=O)(=O)c1ccc(NC(=O)COC(=O)c2cc3ccccc3oc2=O)cc1` the inhibition was 5.84%.
`CC(=O)c1ccc(NC(=O)Nc2ccc([N+](=O)[O-])cc2C)cc1` gave an inhibition of 51.8%.
With `Cc1ccc2c(C)c(C(=O)N3CCC(N4CCC(C(=O)NC5CC5)CC4)CC3)oc2c1` the inhibition was 25.5%.
